# Test results published in the supplement of paper PMC8728848.
# This is one part of a sample in which the strongest signals are shown more often than they occur.
# B1: Factor H (Homo sapiens), P08603 (protein)
# chain: MRLLAKIICLMLWAICVAEDCNELPPRRNTEILTGSWSDQTYPEGTQAIYKCRPGYRSLGNVIMVCRKGEWVALNPLRKCQKRPCGHPGDTPFGTFTLTGGNVFEYGVKAVYTCNEGYQLLGEINYRECDTDGWTNDIPICEVVKCLPVTAPENGKIVSSAMEPDREYHFGQAVRFVCNSGYKIEGDEEMHCSDDGFWSKEKPKCVEISCKSPDVINGSPISQKIIYKENERFQYKCNMGYEYSERGDAVCTESGWRPLPSCEEKSCDNPYIPNGDYSPLRIKHRTGDEITYQCRNGFYPATRGNTAKCTSTGWIPAPRCTLKPCDYPDIKHGGLYHENMRRPYFPVAVGKYYSYYCDEHFETPSGSYWDHIHCTQDGWSPAVPCLRKCYFPYLENGYNQNYGRKFVQGKSIDVACHPGYALPKAQTTVTCMENGWSPTPRCIRVKTCSKSSIDIENGFISESQYTYALKEKAKYQCKLGYVTADGETSGSITCGKDGWSAQPTCIKSCDIPVFMNARTKNDFTWFKLNDTLDYECHDGYESNTGSTTGSIVCGYNGWSDLPICYERECELPKIDVHLVPDRKKDQYKVGEVLKFSCKPGFTIVGPNSVQCYHFGLSPDLPICKEQVQSCGPPPELLNGNVKEKTKEEYGHSEVVEYYCNPRFLMKGPNKIQCVDGEWTTLPVCIVEESTCGDIPELEHGWAQLSSPPYYYGDSVEFNCSESFTMIGHRSITCIHGVWTQLPQCVAIDKLKKCKSSNLIILEEHLKNKKEFDHNSNIRYRCRGKEGWIHTVCINGRWDPEVNCSMAQIQLCPPPPQIPNSHNMTTTLNYRDGEKVSVLCQENYLIQEGEEITCKDGRWQSIPLCVEKIPCSQPPQIEHGTINSSRSSQESYAHGTKLSYTCEGGFRISEENETTCYMGKWSSPPQCEGLPCKSPPEISHGVVAHMSDSYQYGEEVTYKCFEGFGIDGPAIAKCLGEKWSHPPSCIKTDCLSLPSFENAIPMGEKKDVYKAGEQVTYTCATYYKMDGASNVTCINSRWTGRPTCRDTSCVNPPTVQNAYIVSRQMSKYPSGERVRYQCRSPYEMFGDEEVMCLNGNWTEPPQCKDSTGKCGPPPPIDNGDITSFPLSVYAPASSVEYQCQNLYQLEGNKRITCRNGQWSEPPKCLHPCVISREIMENYNIALRWTAKQKLYSRTGESVEFVCKRGYRLSSRSHTLRTTCWDGKLEYPTCAKR
# How the values were obtained:
# Experiment in all cases: glycan array binding signal (z-score within array); higher = stronger binding
# Details in all cases: glycan notation: IUPAC condensed, linker removed
# [1] = target: Fuc(a1-2)Gal(b1-3)GalNAc(b1-3)Gal
# Procedure, shortened: (§1)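 Glycan array data came from 3228 arrays in the Consortium for Functional Glycomics database, and only arrays with an available protein sequence were kept. Glycan names were put into IUPAC-condensed notation, and columns mapping to the same glycan were averaged. The binding signal is a within-array Z-score, averaged across arrays of one protein sequence run at different concentrations or buffers and across linkers. A negative Z-score can be read as non-binding.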
# [2] = target: Fuc(a1-2)Gal(b1-3)GalNAc(b1-3)Gal(a1-4)Gal(b1-4)Glc
# Procedure, shortened: as §1
# Fuc(a1-2)Gal(b1-4)GlcNAc = target: Fuc(a1-2)Gal(b1-4)GlcNAc
# Procedure, shortened: as §1
# Fuc(a1-2)[Gal(a1-3)]Gal = target: Fuc(a1-2)[Gal(a1-3)]Gal
# Procedure, shortened: as §1
# [3] = target: Fuc(a1-2)[GalNAc(b1-3)]Gal
# Procedure, shortened: as §1
# [4] = target: Fuc(a1-3)[Gal(b1-4)]Glc6S
# Procedure, shortened: as §1
# [5] = target: Gal(a1-3)[Gal(a1-4)]Gal(b1-4)GlcNAc
# Procedure, shortened: as §1
# Gal(a1-4)Gal(b1-4)GlcNAc = target: Gal(a1-4)Gal(b1-4)GlcNAc
# Procedure, shortened: as §1
# [6] = target: Gal(b1-3)[GlcNAc(b1-6)]GalNAc
# Procedure, shortened: as §1
# [7] = target: Gal(b1-4)GlcNAc(b1-3)Gal(b1-4)Glc
# Procedure, shortened: as §1
# [8] = target: Gal(b1-4)GlcNAc(b1-3)[Gal(b1-4)GlcNAc(b1-6)]Gal(b1-4)GlcNAc
# Procedure, shortened: as §1
# [9] = target: Gal(b1-4)GlcNAc(b1-6)Gal(b1-4)GlcNAc
# Procedure, shortened: as §1
# [10] = target: Gal(b1-4)GlcNAc(b1-6)[Gal(b1-3)]GalNAc
# Procedure, shortened: as §1
# Gal3S4S(b1-4)GlcNAc = target: Gal3S4S(b1-4)GlcNAc
# Procedure, shortened: as §1
# Gal3S6S(b1-4)GlcNAc6S = target: Gal3S6S(b1-4)GlcNAc6S
# Procedure, shortened: as §1
# Gal6S(b1-4)Glc6S = target: Gal6S(b1-4)Glc6S
# Procedure, shortened: as §1
# [11] = target: GlcNAc(a1-3)Gal(b1-4)GlcNAc
# Procedure, shortened: as §1
# GlcNAc(b1-3)Man = target: GlcNAc(b1-3)Man
# Procedure, shortened: as §1
# [12] = target: GlcNAc(b1-3)[GlcNAc(b1-6)]GalNAc
# Procedure, shortened: as §1
# [13] = target: GlcNAc(b1-4)Gal(b1-4)GlcNAc
# Procedure, shortened: as §1
# [14] = target: GlcNAc(b1-4)GlcNAc(b1-4)GlcNAc(b1-4)GlcNAc(b1-4)GlcNAc(b1-4)GlcNAc
# Procedure, shortened: as §1
# Kdn(a2-3)Gal(b1-3)GlcNAc = target: Kdn(a2-3)Gal(b1-3)GlcNAc
# Procedure, shortened: as §1
# [15] = target: Man(a1-2)Man(a1-3)[Man(a1-2)Man(a1-6)]Man
# Procedure, shortened: as §1
# Man(b1-4)GlcNAc = target: Man(b1-4)GlcNAc
# Procedure, shortened: as §1
# [16] = target: Neu5Ac(a2-3)Gal(b1-3)GalNAc6S
# Procedure, shortened: as §1
# [17] = target: Neu5Ac(a2-3)Gal(b1-4)GlcNAc(b1-2)Man(a1-3)[Neu5Ac(a2-6)Gal(b1-4)GlcNAc(b1-2)Man(a1-6)]Man(b1-4)GlcNAc(b1-4)GlcNAc
# Procedure, shortened: as §1
# [18] = target: Neu5Ac(a2-6)Gal(b1-4)GlcNAc(b1-2)Man(a1-3)[Neu5Ac(a2-6)Gal(b1-4)GlcNAc(b1-2)Man(a1-6)]Man(b1-4)GlcNAc(b1-4)GlcNAc
# Procedure, shortened: as §1
# Neu5Gc(a2-3)Gal(b1-4)Glc = target: Neu5Gc(a2-3)Gal(b1-4)Glc
# Procedure, shortened: as §1
# Neu5Gc(a2-6)GalNAc = target: Neu5Gc(a2-6)GalNAc
# Procedure, shortened: as §1
binder,measurement,setting,value
B1,glycan array binding signal (z-score),[1],3.46
same,glycan array binding signal (z-score),[2],0.586
same,glycan array binding signal (z-score),Fuc(a1-2)Gal(b1-4)GlcNAc,3.15
same,glycan array binding signal (z-score),Fuc(a1-2)[Gal(a1-3)]Gal,-0.294
same,glycan array binding signal (z-score),[3],3.61
same,glycan array binding signal (z-score),[4],-0.418
same,glycan array binding signal (z-score),[5],-0.355
same,glycan array binding signal (z-score),Gal(a1-4)Gal(b1-4)GlcNAc,-0.467
same,glycan array binding signal (z-score),[6],-0.403
same,glycan array binding signal (z-score),[7],-0.248
same,glycan array binding signal (z-score),[8],-0.173
same,glycan array binding signal (z-score),[9],-0.316
same,glycan array binding signal (z-score),[10],-0.537
same,glycan array binding signal (z-score),Gal3S4S(b1-4)GlcNAc,-0.168
same,glycan array binding signal (z-score),Gal3S6S(b1-4)GlcNAc6S,11.8
same,glycan array binding signal (z-score),Gal6S(b1-4)Glc6S,0.498
same,glycan array binding signal (z-score),[11],-0.015
same,glycan array binding signal (z-score),GlcNAc(b1-3)Man,2.51
same,glycan array binding signal (z-score),[12],1
same,glycan array binding signal (z-score),[13],0.172
same,glycan array binding signal (z-score),[14],-0.101
same,glycan array binding signal (z-score),Kdn(a2-3)Gal(b1-3)GlcNAc,1.99
same,glycan array binding signal (z-score),[15],0.253
same,glycan array binding signal (z-score),Man(b1-4)GlcNAc,-0.282
same,glycan array binding signal (z-score),[16],-0.221
same,glycan array binding signal (z-score),[17],0.231
same,glycan array binding signal (z-score),[18],-0.439
same,glycan array binding signal (z-score),Neu5Gc(a2-3)Gal(b1-4)Glc,-0.053
same,glycan array binding signal (z-score),Neu5Gc(a2-6)GalNAc,-0.411
